In ChEMBL document CHEMBL1201862, “PubChem BioAssay data set” (2004) one finds Potency data, which are given here for 33 molecules.

The campaign covered roughly 400,000 compounds. About 2,100 (0.53%) were called active. Not shown: some 14% with an inconclusive outcome. No rule for the calls is given here. The entries come from a sample that favours actives as a whole.

For the assay, the target named is Ataxin-2 (Homo sapiens) (UniProt Q99700). Description: qHTS for Inhibitors of ATXN expression. In kind it is functional. (In qHTS, concentration-response curves come from the screen itself.)
Ataxin-2 (Homo sapiens), sequence (Q99700 whole entry): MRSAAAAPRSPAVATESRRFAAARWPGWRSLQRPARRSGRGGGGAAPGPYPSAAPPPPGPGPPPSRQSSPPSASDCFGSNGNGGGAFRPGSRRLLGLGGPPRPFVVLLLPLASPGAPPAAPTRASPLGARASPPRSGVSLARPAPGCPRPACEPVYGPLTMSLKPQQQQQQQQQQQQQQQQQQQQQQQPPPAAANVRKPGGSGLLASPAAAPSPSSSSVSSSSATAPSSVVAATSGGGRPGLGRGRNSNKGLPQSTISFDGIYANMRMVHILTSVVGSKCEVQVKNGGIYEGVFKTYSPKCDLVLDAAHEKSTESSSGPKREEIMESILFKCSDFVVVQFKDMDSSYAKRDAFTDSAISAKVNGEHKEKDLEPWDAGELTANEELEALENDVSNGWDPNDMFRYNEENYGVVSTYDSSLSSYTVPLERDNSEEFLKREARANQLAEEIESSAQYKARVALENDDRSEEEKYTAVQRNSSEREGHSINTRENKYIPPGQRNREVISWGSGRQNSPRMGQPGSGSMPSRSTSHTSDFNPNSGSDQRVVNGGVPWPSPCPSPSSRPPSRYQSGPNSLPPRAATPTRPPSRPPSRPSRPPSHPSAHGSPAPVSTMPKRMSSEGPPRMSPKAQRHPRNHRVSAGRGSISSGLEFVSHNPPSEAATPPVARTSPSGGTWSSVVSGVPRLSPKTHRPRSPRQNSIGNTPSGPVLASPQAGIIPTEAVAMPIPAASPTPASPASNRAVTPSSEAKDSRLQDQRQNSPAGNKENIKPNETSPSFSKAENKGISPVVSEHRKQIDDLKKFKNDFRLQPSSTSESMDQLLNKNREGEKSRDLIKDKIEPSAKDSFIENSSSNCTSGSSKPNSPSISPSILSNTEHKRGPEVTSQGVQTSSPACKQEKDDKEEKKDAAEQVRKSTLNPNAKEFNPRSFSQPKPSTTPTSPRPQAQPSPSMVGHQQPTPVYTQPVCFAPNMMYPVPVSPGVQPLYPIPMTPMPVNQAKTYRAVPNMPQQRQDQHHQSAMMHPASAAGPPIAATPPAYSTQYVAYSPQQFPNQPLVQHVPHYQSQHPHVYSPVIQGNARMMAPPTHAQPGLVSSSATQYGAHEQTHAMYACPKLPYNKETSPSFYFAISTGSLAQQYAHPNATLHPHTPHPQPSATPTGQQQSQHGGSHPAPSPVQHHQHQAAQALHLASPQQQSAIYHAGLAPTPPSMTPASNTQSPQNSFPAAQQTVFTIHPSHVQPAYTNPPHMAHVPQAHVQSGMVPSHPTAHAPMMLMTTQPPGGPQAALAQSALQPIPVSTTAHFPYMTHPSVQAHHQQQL
Take `CC(=O)Cc1cc(O)c2ccccc2c1OC(=O)c1ccccc1`: the Potency entry was “inactive”. In the case of `COc1cc(C(=O)Nc2ccn(C)n2)ccc1OC(F)F` it was “inactive”; in that of `COCc1cc(O)nc(-c2ccc(C(F)(F)F)cc2)n1`, “inactive”; in that of `CCC(C)n1c(=N)c(C(=O)NC2CCCCC2)cc2c(=O)n3ccccc3nc21` (stereo not drawn), “inactive”. Take `O=C(Cc1csc(Nc2nc(S)nc3ccccc23)n1)N1CCN(c2cccc(Cl)c2)CC1`: the Potency entry was “inactive”. Take `CCCOC(=O)c1c(NC(=O)c2nc3ncccn3n2)sc(C(N)=O)c1C`: the Potency result is “inactive”. Take `Cc1ccc(S(=O)(=O)N2CCN(CC(=O)N3CCCC3)CC2)c(C)c1`: the Potency entry is “inactive”. `COc1ccc(OC)c(/C=C2\Oc3cc(OCC(=O)N4CC(O)C[C@H]4C(=O)O)ccc3C2=O)c1` (stereo partly drawn): the Potency result was “inactive”.

Consider `CCCC(=O)NC1=C(Cl)C(=O)c2ccccc2C1=O`, for which the Potency entry is “inactive”. As to `COc1cc(C(=O)N2C(=O)c3cccc(N)c3C2=O)cc(OC)c1OC`, the Potency entry was “inactive”. The result for `O=C(CCS(=O)(=O)c1ccccc1)N(CCCN1CCOCC1)c1nc2ccc(F)cc2s1` reads 25.1 µM (active). Consider `N=c1c(C(=O)NCCc2ccccc2)cc2c(=O)n3ccccc3nc2n1CC1CCCO1` (stereo not drawn), for which the Potency result is “inactive”. For the molecule `Cc1cc(S(=O)(=O)c2cc3ccc(O)c(C)c3oc2=O)ccc1F`, the Potency entry is “inactive”. As for `Cc1c(O)ccc2c(CC(=O)N[C@@H](Cc3ccccc3)C(=O)O)cc(=O)oc12`, the Potency entry was “inactive”. In the case of `CC1Nc2nc(N(C)C)nc(O)c2NC1C` (stereo not drawn) it was “inactive”; in that of `CC(C)CC(NC(=O)OCc1ccccc1)C(=O)NC(Cc1ccccc1)C(=O)CCl` (stereo not drawn), 9.47 µM (active); in that of `CCCc1cc(NC(=O)COC(=O)c2nccnc2N)n(-c2ccccc2)n1`, “inactive”.

Turning to `COc1ccc(OCCC(=O)NCCN2CCOCC2)cc1`, the Potency entry is “inactive”. In the case of `Cc1ccccc1/C=C/c1nc(O)c2ccccc2n1` it was 31.6 µM (active). As for `COc1cccc(Cn2cccc(NC(=O)Nc3ccccc3C)c2=O)c1`, the Potency entry was “inactive”. The result for `O=c1cc(-c2ccccc2)c2cc(Cl)c(O)c(CN3CCOCC3)c2o1` reads “inactive”; that for `C[N+](C)(C)CCC(=O)N1C/C(=C/c2ccccc2)C(=O)/C(=C\c2ccccc2)C1`, 8.44 µM (active); that for `C/C(CC(=O)Nc1cccc(C(F)(F)F)c1)=N\NC(=O)c1ccncc1`, “inactive”. The result for `CCOC(=O)Cc1csc(NC(=O)COc2ccc3c(C)cc(=O)oc3c2)n1` reads “inactive”; that for `Cc1cc(C)n2nc(SCC(=O)Nc3ccc(F)c(F)c3F)nc2n1`, “inactive”; that for `CC=Cc1cc2c(c(=O)o1)C(=O)C(O)C(C)O2` (stereo not drawn), 29.9 µM (active).

In the case of `O=C(Nc1ccc2oc(=O)ccc2c1)c1ccc(-c2cccc([N+](=O)[O-])c2)o1`, the Potency is 39.8 µM (active). `CCCCOCCCNC(=O)C[C@@H]1C[C@@]2(C(=O)OC)CCCCC=C2N(CCC2=CCCCC2)C1=O`: the Potency was 35.5 µM (active). Take `N#Cc1cccc(NC(=O)CN2C(=O)NC(Cc3ccccc3)C2=O)c1` (stereo not drawn): the Potency entry is “inactive”. In the case of `Fc1cccc(Cc2c(-c3ccco3)nc3ccc(Br)cn23)c1` it was 39.8 µM (active); in that of `CCCCn1nc(C(=O)Nc2cc(C(F)(F)F)ccc2N2CCOCC2)ccc1=O`, 39.8 µM (active); in that of `S=C(Nc1ccc2nc(-c3ccccn3)c(-c3ccccn3)nc2c1)N1CCCCCC1`, “inactive”. The result for `CCOc1ccc(CNc2nc3ccccc3n2C)cc1` reads “inactive”.
